# According to PubChem BioAssay:
# Activity calls are given as the source filed them.
# How the values were obtained:
# [1] = small molecules captured by biotinylated probe aFSTL3 – biochemical, small-molecule microarray, fluorescence 635/667, stem cell growth factor project, primary screen (AID 1064); conditions: higher = more signal;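 also: measures binding of the biotinylated anti-FSTL3 antibody to printed compounds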
# [2] = binders from COS7 lysate, DM2A8 probe, primary screen, torsin A project, cell lysate, small-molecule microarray, fluorescence 635/667 (AID 1065); conditions: higher = more signal, COS7 lysate expressing mutant human TOR1A
# [3] = small molecules captured by biotinylated probe aFGF2 – biochemical, small-molecule microarray, fluorescence 635/667, stem cell growth factor project, primary screen (AID 1067); conditions: higher = more signal;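 also: measures binding of biotinylated aFGF2 protein to printed compounds on slides; z-score merges feature fluorescence and signal-to-noise across triplicate slides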
# [4] = small molecules captured by biotinylated probe aFGF10 – biochemical, small-molecule microarray, fluorescence 635/667, stem cell growth factor project, primary screen (AID 1071); conditions: higher = more signal;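 also: score merges 667 nm spot intensity and signal to noise from triplicate slides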
# [5] = biological target: Neurogenic locus notch homolog protein 2 (Homo sapiens) (UniProt Q04721); experiment: small molecules binding Notch2 protein – biochemical, small-molecule microarray, 635 nm fluorescence, stem cell growth factors, primary screen (AID 1073); conditions: higher = more signal
# Neurogenic locus notch homolog protein 2 (Homo sapiens), sequence (Q04721 whole entry, looked up, canonical isoform): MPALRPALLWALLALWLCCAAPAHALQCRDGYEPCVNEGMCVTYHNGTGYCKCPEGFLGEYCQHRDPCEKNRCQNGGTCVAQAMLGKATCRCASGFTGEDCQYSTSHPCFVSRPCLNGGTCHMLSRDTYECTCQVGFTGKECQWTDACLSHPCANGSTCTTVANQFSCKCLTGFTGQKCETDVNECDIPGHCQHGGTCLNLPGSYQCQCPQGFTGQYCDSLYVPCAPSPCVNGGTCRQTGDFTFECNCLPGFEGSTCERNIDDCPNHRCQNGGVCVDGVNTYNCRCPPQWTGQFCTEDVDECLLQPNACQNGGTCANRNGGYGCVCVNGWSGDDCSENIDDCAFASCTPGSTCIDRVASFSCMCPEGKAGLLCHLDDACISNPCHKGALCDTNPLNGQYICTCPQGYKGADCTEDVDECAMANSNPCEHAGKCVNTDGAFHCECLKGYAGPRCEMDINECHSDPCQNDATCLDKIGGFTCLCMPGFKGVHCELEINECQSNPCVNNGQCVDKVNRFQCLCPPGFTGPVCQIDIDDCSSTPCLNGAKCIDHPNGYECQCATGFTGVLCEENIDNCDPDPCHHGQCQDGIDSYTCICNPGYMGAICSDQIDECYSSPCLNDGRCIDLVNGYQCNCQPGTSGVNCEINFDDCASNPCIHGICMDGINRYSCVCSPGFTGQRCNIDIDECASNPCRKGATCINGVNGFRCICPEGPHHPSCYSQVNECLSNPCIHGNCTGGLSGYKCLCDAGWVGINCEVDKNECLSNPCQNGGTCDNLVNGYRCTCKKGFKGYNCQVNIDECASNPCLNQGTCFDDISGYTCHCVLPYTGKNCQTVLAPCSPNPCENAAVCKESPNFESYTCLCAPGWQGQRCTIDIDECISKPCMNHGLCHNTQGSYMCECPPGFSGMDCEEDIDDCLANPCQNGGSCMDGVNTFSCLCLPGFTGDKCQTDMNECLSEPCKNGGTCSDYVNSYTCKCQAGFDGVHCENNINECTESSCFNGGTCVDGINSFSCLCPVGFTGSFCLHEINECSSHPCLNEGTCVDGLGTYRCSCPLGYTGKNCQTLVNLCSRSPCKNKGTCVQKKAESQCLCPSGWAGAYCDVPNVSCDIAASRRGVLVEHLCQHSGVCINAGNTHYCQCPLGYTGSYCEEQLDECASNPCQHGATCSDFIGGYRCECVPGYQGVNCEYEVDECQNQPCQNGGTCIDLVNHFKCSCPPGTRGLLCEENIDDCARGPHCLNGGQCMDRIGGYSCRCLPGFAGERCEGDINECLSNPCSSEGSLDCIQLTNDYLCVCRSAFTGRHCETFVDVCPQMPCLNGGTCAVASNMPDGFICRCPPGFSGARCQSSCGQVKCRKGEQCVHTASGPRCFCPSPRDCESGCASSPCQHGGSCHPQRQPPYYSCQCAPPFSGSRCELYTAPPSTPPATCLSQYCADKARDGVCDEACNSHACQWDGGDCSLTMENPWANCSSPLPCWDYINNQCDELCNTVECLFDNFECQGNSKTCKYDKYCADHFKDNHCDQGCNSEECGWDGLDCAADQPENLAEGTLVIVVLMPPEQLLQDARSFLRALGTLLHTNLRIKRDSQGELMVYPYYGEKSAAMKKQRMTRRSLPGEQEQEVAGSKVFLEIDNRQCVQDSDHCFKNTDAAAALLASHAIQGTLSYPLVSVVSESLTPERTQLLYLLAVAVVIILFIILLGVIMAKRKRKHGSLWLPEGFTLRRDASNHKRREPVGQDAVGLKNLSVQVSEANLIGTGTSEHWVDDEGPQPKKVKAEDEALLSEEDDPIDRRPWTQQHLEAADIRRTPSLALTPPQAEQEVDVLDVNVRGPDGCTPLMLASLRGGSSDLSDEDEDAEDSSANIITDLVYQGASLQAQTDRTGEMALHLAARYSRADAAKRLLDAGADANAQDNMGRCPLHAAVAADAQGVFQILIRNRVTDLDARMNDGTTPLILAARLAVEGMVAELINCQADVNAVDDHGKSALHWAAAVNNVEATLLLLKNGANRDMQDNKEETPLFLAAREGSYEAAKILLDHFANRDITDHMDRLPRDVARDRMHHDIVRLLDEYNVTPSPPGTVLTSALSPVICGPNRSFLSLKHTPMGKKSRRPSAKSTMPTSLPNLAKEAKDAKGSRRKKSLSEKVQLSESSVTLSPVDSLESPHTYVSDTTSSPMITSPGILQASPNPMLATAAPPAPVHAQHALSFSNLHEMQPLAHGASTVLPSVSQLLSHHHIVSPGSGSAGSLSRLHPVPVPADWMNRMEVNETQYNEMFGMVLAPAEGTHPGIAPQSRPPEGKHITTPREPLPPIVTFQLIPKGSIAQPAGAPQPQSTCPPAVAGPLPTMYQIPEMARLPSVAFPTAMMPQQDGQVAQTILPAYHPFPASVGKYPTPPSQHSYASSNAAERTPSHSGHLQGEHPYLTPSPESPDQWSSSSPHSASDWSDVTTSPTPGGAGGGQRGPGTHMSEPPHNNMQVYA
# [6] = biological target: Pro-neuregulin-1, membrane-bound isoform (Homo sapiens) (UniProt Q02297); experiment: small molecules binding neuregulin-1 protein – biochemical, small-molecule microarray, fluorescence 635/667, psychiatric disease protein project, primary screen (AID 1075); conditions: NRG1 binding, 635 nm fluorescence, higher = more signal;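 also: score combines 667 nm spot fluorescence with signal to noise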
# Pro-neuregulin-1, membrane-bound isoform (Homo sapiens), sequence (Q02297 whole entry, looked up, the tested form may be a part, canonical isoform): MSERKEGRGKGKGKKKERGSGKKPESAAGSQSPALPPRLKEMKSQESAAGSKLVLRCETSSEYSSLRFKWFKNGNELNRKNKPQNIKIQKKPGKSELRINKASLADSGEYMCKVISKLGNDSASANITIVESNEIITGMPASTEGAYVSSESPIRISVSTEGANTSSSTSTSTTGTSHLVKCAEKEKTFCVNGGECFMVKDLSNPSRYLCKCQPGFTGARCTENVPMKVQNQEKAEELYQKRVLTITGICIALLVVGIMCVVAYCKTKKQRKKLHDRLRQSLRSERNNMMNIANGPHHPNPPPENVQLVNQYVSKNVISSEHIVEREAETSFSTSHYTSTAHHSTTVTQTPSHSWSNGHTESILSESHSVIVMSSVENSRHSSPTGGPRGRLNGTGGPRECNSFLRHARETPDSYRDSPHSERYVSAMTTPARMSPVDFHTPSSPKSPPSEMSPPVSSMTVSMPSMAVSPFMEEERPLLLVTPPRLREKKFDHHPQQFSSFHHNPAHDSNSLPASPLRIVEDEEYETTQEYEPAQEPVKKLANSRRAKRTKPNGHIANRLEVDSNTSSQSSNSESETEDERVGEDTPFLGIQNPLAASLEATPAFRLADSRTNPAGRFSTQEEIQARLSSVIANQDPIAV
# [7] = test system: Neuregulin-1 EGF-like domain; experiment: small molecules binding NRG1 EGF domain – biochemical, small-molecule microarray, 635 nm fluorescence, primary screen (AID 1081); conditions: higher = more signal;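 also: binding of the protein to compounds printed on small-molecule microarray slides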
# [8] = FRG1 expression reporter modulators in myotubes – cell-based, C2C12 myotubes, firefly/Renilla luciferase, luminescence, FRG1 inhibition for FSHD, primary screen (AID 1084); conditions: FRG1 promoter luciferase, higher = more signal, called active from +8 up or from −8 down
# [9] = small molecules captured by biotinylated probe aFST – biochemical, small-molecule microarray, fluorescence 635/667, stem cell growth factor project, primary screen (AID 1086); conditions: higher = more signal;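 also: score merges 667 nm fluorescence with signal-to-noise of each printed compound spot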
# [10] = binders of probe aHhip on microarray, primary screen, stem cell growth factor project, biochemical, small-molecule microarray, fluorescence 635/667 (AID 1087); conditions: higher = more signal;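 also: score merges spot fluorescence at 667nm with spot signal to noise ratio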
SMILES,composite z-score [1],composite z-score [2],composite z-score [3],composite z-score [4],composite z-score [5],composite z-score [6],composite z-score [7],z-score [8],composite z-score [9],composite z-score [10]
O=c1cccc(-c2ccco2)o1,-0.539,0.336,-0.132,0.694,0.386,0.904,0.498,0.557 (inactive),0.0153,-0.0994
CN1C(=O)C2C(C1=O)C1C=C(CCCO)C2C(C2CC2)N1Cc1cc2c(cc1Br)OCO2 (stereo not given),0.454,0.919,-0.141,0.271,0.713,1.24,1.29,-0.999 (inactive),0.252,-0.201
CCN(CC)c1ccc(N2CC=CC34O[C@@H]5/C=C\CCC(C)OC(=O)C5[C@H]3C(=O)N(C(C)CO)[C@@H]4C2=O)cc1 (stereo not given in full),-0.0462,-0.362,-0.116,-0.244,-1.06,0.168,-0.527,0.355 (inactive),-0.293,-0.652
O=C1C[C@@](C(=O)NCc2ccccc2)(c2ccc([N+](=O)[O-])cc2)[C@@H](c2ccc(CO)cc2I)N1CC12CC3CC(CC(C3)C1)C2,-0.262,0.656,-0.0412,0.831,1.2,0.656,1.15,-1.32 (inactive),0.572,0.261
CC(C)(C)OC(=O)CC[C@]12N=C(c3ccc(OCCCO)cc3)O[C@H]1c1ccccc1N(Cc1ccccc1)C2=O,0.555,0.178,0.0436,0.329,0.0567,0.457,1.13,-1.7 (inactive),0.259,-0.187
CC(=O)n1cc(C(O)C2C=CC3C(=O)N(c4ccccc4)C(=O)C3N2Nc2ccc(C(C)C)cc2)c2ccccc21 (stereo not given),0.657,0.249,0.125,0.899,1.55,1.95,1.15,-0.833 (inactive),1.07,-0.0645
CC(C)[C@H]1NC(=O)[C@@]23C(=O)N[C@@H](Cc4ccccc4)C2[C@H](C)[C@@]2(C)O[C@H]2C3/C=C/C/C=C\CNC(=O)[C@H](Cc2ccccc2)NC1=O (stereo not given in full),-0.264,0.425,-0.0462,1.01,0.878,0.781,0.957,0.304 (inactive),0.353,0.235
C=C(C(=O)CC[C@@H](OC(=O)c1ccccc1-c1ccccc1C(=O)O)c1ccccc1OCCO)C(C)C,-0.248,0.95,-0.113,0.858,0.493,0.0729,0.838,0.16 (inactive),0.111,0.233
